TDP1 cell CPT – qHTS for Inhibitors of human tyrosyl-DNA phosphodiesterase 1 (TDP1): qHTS in cells in presence of CPT; chicken DT40 Tdp1-/-;hTDP1 cells + 20 nM CPT, ATP luminescence, 48 h; Potency, µM (titrated, usually from 46.2 µM), for inactives: at the highest dose activity change, negative = growth inhibition, usual class: inhibitors; actives 12% (n = 420,000); AID 686979, 2013; note: nearly all actives have a fitted effect of over 55% in size
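Chicken DT40 Tdp1-/- cells stably complemented with human TDP1 were seeded at 400 cells/well in medium containing 20 nM camptothecin, exposed to pin-transferred compounds, and grown at 37 °C for at least 48 hr. Viability was read as ATP luminescence.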
HT1080 IDH1KD tx – qHTS for induction of synthetic lethality in tumor cells producing 2HG: qHTS for the HT-1080-IDH1KD cell line; AID 686971, 2013; HT-1080 IDH1 knockdown viability, ATP luminescence, 48 h; Potency, µM (top dose mostly 46.1 µM), inactives show at the top dose activity, negative = toxicity, most hits filed as cytotoxic; actives 2% (n = 360,000);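 note: 0% = DMSO wells and -100% = cell-free medium wells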
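IDH1KD HT-1080 cells, 750/well, RPMI + 5% FBS; compound pinned after 2 h settling; 48 h, 37 °C; CellTiter-Glo luminescence; % activity normalised to DMSO and no-cell wells; curves fitted, classed by r2 and efficacy.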
DT40 TDP1 no CPT – qHTS for Inhibitors of human tyrosyl-DNA phosphodiesterase 1 (TDP1): qHTS in cells in absence of CPT | DT40 Tdp1-/- hTDP1 cells, no CPT, ATP luminescence, 48 h | Potency, µM (series often up to 46.2 µM), for the others: top-dose activity change, negative = growth inhibition, actives largely listed as inhibitors | actives 15% (n = 420,000) | AID 686978, 2013; note: nearly all actives have a fitted effect of over 55% in size
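Seeded 400 DT40-hTDP1 cells/well (vehicle DMSO, no 20 nM CPT); pinned compounds; ≥48 hr at 37 °C; CellTiter-Glo luminescence as viability measure.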
KB-3-1 tox – qHTS assay for MDR1-selective chemotherapeutics: Primary screen using the parental adenocarcinoma cell KB-3-1; actives 1.4% (n = 400,000); Potency, µM (top dose mostly 46.1 µM), hits mostly cytotoxic; AID 1347075, 2019; KB-3-1 viability, CellTiter-Glo ATP luminescence, 72 h; note: nearly all actives have a fitted effect of over 60% in size
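Cytotoxicity measured as CellTiter-Glo luminescence after 72 h at 37 C. Compound titrations were pinned onto drug-naive KB-3-1 parental adenocarcinoma cells grown in DMEM with 10% FBS, and normalized data fitted to concentration-response curves.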
HT1080-NT tox – qHTS for induction of synthetic lethality in tumor cells producing 2HG: qHTS for the HT-1080-NT fibrosarcoma cell line. actives 1.6% (n = 360,000). HT-1080-NT fibrosarcoma viability, CellTiter-Glo ATP luminescence, 48 h. Potency, µM (doses to about 46.1 µM), inactives show top-dose activity, negative = less viability, actives largely listed as cytotoxic. AID 686970, 2013;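 note: NT is the 2HG producing partner of a matched IDH1 knockdown line; 0% = DMSO-treated cells and -100% = media-only wells without cells; nearly all actives have a fitted effect of over 55% in size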
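Compounds were tested in concentration-response format on HT-1080-NT cells for 48 hours at 37 degrees C. Cell viability came from CellTiter-Glo luminescence; curves were classified by r2, response magnitude and activity.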
KB-V1 MDR tox – qHTS assay for MDR1-selective chemotherapeutics: Primary screen using the drug-selected MDR subline cells KB-V1 | KB-V1 MDR cells viability, CellTiter-Glo, 72 h | Potency, µM (top dose mostly 46.1 µM), hits mostly cytotoxic | actives 3.4% (n = 400,000) | AID 1347076, 2019; note: nearly all actives have a fitted effect of over 60% in size
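KB-V1 cells (P-gp-expressing MDR subline of KB-3-1) in phenol-red-free DMEM with 10% FBS were exposed to library compounds over a concentration series for 72 h at 37 degrees C. Viability read by CellTiter-Glo luminescence; concentration-effect curves fitted after normalization.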
* = called active by the depositor; i = inactive; u = inconclusive; x = not tested or not shown; ! = a repeat was not active; [ ] = another dose, or the depositor's remark. Only some compounds are listed: those with a hit (about 19% of all), similar ones and a draw of the others. Calls come from the whole dose curve; as a rule, active = well fitted curve in the direction sought with a large enough effect; inconclusive = small, poorly fitted or top-dose-only effect, or another doubt; inactive = no such curve, though single readings can be large; an effect the other way counts as inactive or inconclusive. Unless noted, % is set by controls: 0 for no effect and ±100 for the full control effect; potency is the fitted concentration of half-maximal effect.

SMILES | TDP1 cell CPT | HT1080 IDH1KD tx | DT40 TDP1 no CPT | KB-3-1 tox | HT1080-NT tox | KB-V1 MDR tox
CN1CCN(c2ncc3nc(CCc4ccccc4)c(=O)n(Cc4cccs4)c3n2)CC1 | u | x | 20.6µM* | x | x | x
O=C(CCCC(=O)OCC(=O)c1ccc(Cl)cc1)NC1CCCCC1 | -18.1% | -0.2% | -0.1% | x | 1.0% | x
CC(C)(C)c1ccc(C(=O)NCCC(=O)NNC(=O)COc2ccccc2F)cc1 | 4.6% | -5.5% | -6.7% | u | -2.4% | i
C[C@]12c3[nH]c4ccc(Cl)cc4c3CCN1C(=O)[C@@H](CC(=O)NCCC1=CCCCC1)C[C@@H]2C(=O)N1CCCCC1 | -27.9% | 0.4% | -21.6% | i | -0.3% | i
COc1cccc(Cn2c(CNC(=O)C(C)C)nc3cccnc32)c1 | -9.9% | x | 12.7% | x | x | x
COc1ccc(NC(=O)c2cc(Br)ccc2Cl)c(OC)c1 | 5.4% | -5.2% | -13.8% | i | 1.8% | 16.4µM*
CC(O)CC(C(=O)NNc1ccccc1)C(=O)NNc1ccccc1 (stereo not given) | 16.9% | 2.31µM* | -29.3% | u | 1.3µM* | i
Cc1cc(C)c(NC(=O)CSc2nnc3[nH]c(=O)cc(C)n23)c(C)c1 | -3.6% | x | 2.0% | x | x | x
O=[N+]([O-])c1ccc(CSc2nc3ncc(Br)cc3[nH]2)cc1 | -10.8% | 1.7% | -16.7% | i | 3.5% | i
CCOC(=O)CNS(=O)(=O)c1cc(-c2n[nH]c(=O)c3ccccc23)ccc1C | u | -2.1% | -15.0% | i | 0.8% | i
C=CCNC(=O)c1n[nH]c2c1CC(C(C)(C)CC)CC2 (stereo not given) | u | 15.5% | u | i | 13.3% | i
CN1CCN(S(=O)(=O)c2cccc(C(=O)Nc3cc(C(F)(F)F)ccc3N3CCCCC3)c2)CC1 | u | 0.0% | 18.4µM* | u | -6.5% | u
COc1ccc(-c2sc(Nc3ccccc3)n[n+]2-c2ccc(F)cc2)c(OC)c1OC | u | 0.0% | 13µM* | i | 0.0% | i
COCCn1c(=O)c(CCc2ccccc2)nc2cnc(Oc3ccccc3)nc21 | -12.5% | x | -18.9% | x | x | x
O=C(COC(=O)c1ccc(Cl)cc1O)NCCN1C(=O)CSC1=O | -7.3% | -7.0% | -8.3% | i | -0.3% | i
O=C(Nc1cccc2ccccc12)c1ccc(OC(=S)N2CCOCC2)cc1 | 23.1µM* | u | 23.1µM* | u | u | u
Cc1nn(Cc2cccc(C(=O)Nc3ccn(Cc4ccccc4F)n3)c2)c(C)c1[N+](=O)[O-] | 23.1µM* | u | u | i | -1.3%[9.24 µM] | i
CC(C)N1CCC(N2CCN(Cc3cnc(-c4ccccc4)s3)CC2CCO)CC1 (stereo not given) | 1.1% | -21.5% | -6.4% | i | -11.3% | i
O=C(N=C1SC2CS(=O)(=O)CC2N1c1ccc(OC(F)(F)F)cc1)C1CC1 (stereo not given) | -12.0% | 11.5% | 30.2% | i | 12.3% | i
O=S(=O)(NC1=NCCC1)c1ccc(F)cc1F | 6.5% | 8.0% | -4.9% | i | 6.4% | i
CCOc1c(Br)ccc2c1sc1nc[nH]c(=O)c12 | u | 0.6% | u | u | -1.7% | 20.6µM*
O=C1COc2ccc(S(=O)(=O)N3CCC(C(=O)NCc4ccccc4)CC3)cc2N1 | -12.3% | 1.5% | 4.6% | i | -0.9% | i
COc1ccc(C(=O)N[C@H](C(=O)NCc2ccc(C)cc2)C(C)C)cc1 | -4.6% | -22.7% | -28.8% | i | 3.6% | u
COc1cc(/C=N/NS(=O)(=O)c2ccc(C)cc2)ccc1OCc1ccc(C(=O)O)cc1 | 1.5% | 4.6% | 20.1% | i | -2.9% | i
CCOc1ccccc1NC(=O)COc1cccc2c(=O)n(CCOC)ccc12 | 11.6µM* | x | 13µM* | i | x | u
SMILES | TDP1 cell CPT | HT1080 IDH1KD tx | DT40 TDP1 no CPT | KB-3-1 tox | HT1080-NT tox | KB-V1 MDR tox
CC12CCC(C(=O)Nc3ccccc3Cl)([C@H](Br)C1=O)C2(C)C (stereo not given in full) | 9.0% | 6.8% | 2.3% | i | 1.4% | i
Cc1ccc(F)cc1C(=O)N1CCCCC1c1cc(C(=O)Nc2ccc(F)c(Cl)c2)no1 (stereo not given) | 20.6µM* | -16.4% | 14.6µM* | u | -12.9% | i
Cc1cc(C)c(OCC(=O)OCC(=O)NNC(=O)c2ccccc2F)c(C)c1 | -5.6% | -7.2% | 0.6% | i | -2.4% | i
COc1ccc(-c2cc(C(=O)N3CCN(c4ccccc4)CC3)c3ccccc3n2)cc1 | 3.26µM* | 1.84µM* | 4.61µM* | u | u | 7.31µM*
CN(C)CCN1C(=O)c2ccccc2N(C)c2ccccc21 | -24.4% | x | u | x | x | x
COc1ccccc1N(CC(=O)NCCSCc1ccc(Cl)cc1)S(C)(=O)=O | 20.6µM* | -10.0% | 23.1µM*! | i | -5.6% | i
CCN(CC)C(=O)[C@H]1CC(CC(=O)NCC23CC4CC(CC(C4)C2)C3)C(=O)N2CCc3c([nH]c4ccccc34)[C@]12C (stereo not given in full) | 16.4µM* | 7.4% | 8.2µM* | i | 11.1% | i
CC(=O)c1ccc(NC(=O)c2sc3nc(N4CCOCC4)c4c(c3c2N)CCCC4)cc1 | u | 1.5% | 20.6µM* | i | -0.4% | i

From PubChem BioAssay
